Key:
Assay type in all cases: functional
Plasmodium falciparum [1] = assay: GSK_TCMDC: Inhibition of Plasmodium falciparum 3D7 in whole red blood cells, using parasite LDH activity as an index of growth. Test compounds present at 2uM
Plasmodium falciparum [2] = assay: GSK_TCMDC: Inhibition of Plasmodium falciparum Dd2 in whole red blood cells, using parasite LDH activity as an index of growth. Test compounds present at 2uM
HepG2 = assay: GSK_TCMDC: Percent inhibition of human HepG2 cell line. Test compounds present at 10uM.

Row | SMILES | Inhibition (Plasmodium falciparum [1]) | Inhibition (Plasmodium falciparum [2]) | Inhibition (HepG2)
1 | Cc1cc(NCCC(=O)Nc2ccccc2)nc(NCCc2ccc(F)cc2)n1.O=C(O)C(F)(F)F | 100% | 43% | 26%
2 | Cl.O=C(NCCCCN1CCC(c2ccc3c(c2O)CCCC3)CC1)c1ccc(NC(=O)c2ccc(Cl)cc2)cc1 | 100% | 100% | 99%
3 | O=C(/C=C/c1ccccc1O)N1CCC(CCN2CCC(c3c[nH]c4ccccc34)CC2)CC1 | 100% | 15% | 46%
4 | Br.CC1(C)NC(N)=NC(=N)N1OCCOc1ccc2ccccc2c1 | 93% | 96% | 70%
5 | CC1=C(C(=O)Nc2cc3cn[nH]c3cc2F)C(c2ccc(Cl)c(NS(C)(=O)=O)c2)CC(=O)N1 (stereo not given) | 88% | 98% | 2%
6 | O=C(Nc1ccccc1-c1ccccc1)C1CCCN1C(=O)Nc1ccc(Cl)cc1 (stereo not given) | 96% | 90% | 0%
7 | O=C1C2C3SC(c4c3ccc3ccccc43)C2C(=O)N1c1ccccc1 (stereo not given) | 96% | 7% | 0%
8 | CCNc1cc(C(=O)N[C@@H](Cc2ccccc2)[C@H](O)CNC2CC3CCC2C3)cc(N2CCCCS2(=O)=O)c1.Cl (stereo not given in full) | 99% | 73% | 0%
9 | O=C(O)C(F)(F)F.Oc1ccc(CN2CCC(NCc3cccc(C(F)(F)F)c3)CC2)cc1 | 100% | 64% | 10%
10 | COc1ccc(-c2c3c(=O)n(C)c(=O)n(C)c3c3nnc4ccccc4n23)cc1 | 96% | 86% | 0%
11 | Cc1ccc(C(CC(=O)Nc2nccs2)c2ccc(OC(C)C)cc2)cc1 (stereo not given) | 94% | 90% | 5%
12 | FC(F)(F)c1cccc(CCNc2nccc(NCc3ccccc3Cl)n2)c1 | 89% | 38% | 31%
13 | O=C(O)C(F)(F)F.O=c1cc(N2CCCNCC2)c(Cl)nn1Cc1ccc(NS(=O)(=O)c2ccc(Oc3ccccc3)cc2)cc1 | 98% | 0% | 0%
14 | N=C1NC(=O)C(=Cc2cn(-c3ccccc3)nc2-c2cccc(S(=O)(=O)N3CCCC3)c2)S1 | 85% | 68% | 0%
15 | Oc1cc2c(cc1CN1CCN(Cc3ccc(Cl)s3)CC1)CCC2 | 98% | 76% | 7%
16 | Cc1ccc(C(=O)N2CCN(Cc3nccs3)CC2)cc1 | 86% | 0% | 0%
17 | Br.Cc1ccnc(Nc2nc(-c3ccccn3)cs2)c1 | 100% | 87% | 45%
18 | Cc1cc(NC2CCCC2)nc(Nc2ccccc2F)n1 | 97% | 53% | 24%
19 | CCN(CCCN1CCCCC1)c1cc(C)nc(Nc2ccc(C)c(C)c2)n1.O=C(O)C(F)(F)F | 100% | 60% | 30%
20 | CCc1c(CCNCCCCCCNC(C)(C)Cc2ccc3c(c2CC)OCO3)ccc(OC)c1OC.Cl | 100% | 50% | 100%
21 | Cc1nc(-c2cccc(C(F)(F)F)c2)n2nc(Nc3ccc(OCCN4CCCC4)cc3)ncc12 | 99% | 29% | 30%
22 | O=C(O)C(F)(F)F.Oc1ccc(-c2nc3c(N4CCN(Cc5ccccc5)CC4)cccc3n2C2CCNCC2)cc1 | 85% | 7% | 0%
23 | Cc1ccc(C)c(NC(=O)NCCNc2ccnc(Nc3ccc(F)cc3)n2)c1 | 97% | 5% | 21%
24 | O=C(Nc1ccnc(N2CCCN(Cc3cccc(O)c3)CC2)c1)c1ccc(F)cc1.O=C(O)C(F)(F)F | 90% | 3% | 12%
25 | Cc1cc(N[C@@H](Cc2ccccc2)C(=O)Nc2ccccc2)nc(Nc2ccccc2)n1.O=C(O)C(F)(F)F | 100% | 69% | 8%
26 | COc1ccc(-c2cccc(NC(=O)c3ccc(Cl)cc3)c2)cc1CN1CCNCC1.O=C(O)C(F)(F)F | 96% | 22% | 52%
27 | Nc1nc(N)c2c3c(cnc2n1)CCCC3 | 95% | 0% | 61%
28 | CC(C)(C)c1cc(Cn2ccnc2)cc(C(C)(C)C)c1O | 85% | 3% | 4%
29 | Cc1ccc2nc(-c3ccc(C(=O)NCc4ccc(Cl)c(Cl)c4)cc3)[nH]c2c1C | 96% | 26% | 19%
30 | Fc1cccc(CNc2ncc(-c3ccsc3)c(-c3nccs3)n2)c1 | 91% | 85% | 15%
